Experimental data from paper PMC7862700, “An all-to-all approach to the identification of sequence-specific readers for epigenetic DNA modifications on cytosine”.

Assays:
Assay in all cases: DAPPL (digital affinity profiling via proximity ligation, sequencing); 10 mM Tris-HCl pH 7.5, 50 mM NaCl, 1 mM DTT, 4% glycerol, room temperature, 30 min; GST-TFs on glutathione beads, 16-mer random dsDNA library, 0.1% formaldehyde crosslink after washing; high values mean tight binding
FLI1 = target: T1, FLI1 (Homo sapiens, UniProt Q01543 1-452); settings: protein: recombinant; tags: N-terminal GST; dsDNA, one strand shown
T1 sequence: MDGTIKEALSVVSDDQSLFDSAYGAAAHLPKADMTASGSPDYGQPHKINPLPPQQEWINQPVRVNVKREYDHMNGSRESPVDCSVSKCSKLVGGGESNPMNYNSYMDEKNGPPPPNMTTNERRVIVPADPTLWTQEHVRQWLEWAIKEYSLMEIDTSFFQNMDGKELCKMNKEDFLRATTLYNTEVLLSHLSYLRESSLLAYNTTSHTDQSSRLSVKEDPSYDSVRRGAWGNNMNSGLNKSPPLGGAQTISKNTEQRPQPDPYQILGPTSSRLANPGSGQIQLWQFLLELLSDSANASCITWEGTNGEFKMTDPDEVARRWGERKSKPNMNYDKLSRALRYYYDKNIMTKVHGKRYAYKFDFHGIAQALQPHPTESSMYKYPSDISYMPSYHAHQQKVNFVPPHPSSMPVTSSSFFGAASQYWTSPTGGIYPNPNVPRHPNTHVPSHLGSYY
Procedure, shortened: (§1)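 Beads coated with glutathione captured GST-fused human transcription factors that had been expressed in yeast, and the factors were then given DNA barcodes and pooled with a tag-only sample. The pools were incubated with 200 nmole of a random double-stranded 16-mer DNA library in Tris/NaCl/DTT/glycerol buffer for 30 min at room temperature, washed, crosslinked with 0.1% formaldehyde and proximity-ligated with BsaI/T4 ligase at 37 °C for 1 h. PCR amplification and Illumina NextSeq500 sequencing came last. Binding signal is each hexamer's read frequency for a factor divided by its frequency for the tag-only sample.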

ELK1 = target: T2, ELK1 (Homo sapiens, UniProt P19419 1-428); settings: protein: recombinant; tags: N-terminal GST; dsDNA, one strand shown
T2 sequence: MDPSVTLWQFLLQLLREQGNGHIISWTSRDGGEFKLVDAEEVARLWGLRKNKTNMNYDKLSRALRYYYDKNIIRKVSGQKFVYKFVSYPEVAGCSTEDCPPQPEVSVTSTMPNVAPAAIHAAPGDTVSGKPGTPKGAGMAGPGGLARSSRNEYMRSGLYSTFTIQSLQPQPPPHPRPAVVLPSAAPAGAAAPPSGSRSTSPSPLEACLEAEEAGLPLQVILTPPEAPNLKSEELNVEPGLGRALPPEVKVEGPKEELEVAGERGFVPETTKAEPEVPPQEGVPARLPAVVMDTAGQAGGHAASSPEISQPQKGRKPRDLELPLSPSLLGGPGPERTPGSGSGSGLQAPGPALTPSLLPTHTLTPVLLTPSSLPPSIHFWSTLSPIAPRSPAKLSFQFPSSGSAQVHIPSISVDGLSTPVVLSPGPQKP
Procedure, shortened: as §1

GABPA = target: T3, GABPA (Homo sapiens, UniProt Q06546 1-454); settings: protein: recombinant; tags: N-terminal GST; dsDNA, one strand shown
T3 sequence: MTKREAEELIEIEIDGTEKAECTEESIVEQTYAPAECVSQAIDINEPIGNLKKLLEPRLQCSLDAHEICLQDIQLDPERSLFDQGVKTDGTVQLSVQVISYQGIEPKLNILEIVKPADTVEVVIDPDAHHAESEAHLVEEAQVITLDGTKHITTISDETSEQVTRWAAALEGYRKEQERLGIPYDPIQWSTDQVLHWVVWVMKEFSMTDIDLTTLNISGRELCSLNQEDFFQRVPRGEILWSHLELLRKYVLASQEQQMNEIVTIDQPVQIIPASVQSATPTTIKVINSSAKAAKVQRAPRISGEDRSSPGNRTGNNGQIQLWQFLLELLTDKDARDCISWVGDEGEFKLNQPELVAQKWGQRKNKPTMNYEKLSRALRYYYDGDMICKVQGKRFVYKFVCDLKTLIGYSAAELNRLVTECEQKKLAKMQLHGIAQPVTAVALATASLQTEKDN
Procedure, shortened: as §1

ERG = target: T4, ERG (Homo sapiens, UniProt P11308 1-479); settings: protein: recombinant; tags: N-terminal GST; dsDNA, one strand shown
T4 sequence: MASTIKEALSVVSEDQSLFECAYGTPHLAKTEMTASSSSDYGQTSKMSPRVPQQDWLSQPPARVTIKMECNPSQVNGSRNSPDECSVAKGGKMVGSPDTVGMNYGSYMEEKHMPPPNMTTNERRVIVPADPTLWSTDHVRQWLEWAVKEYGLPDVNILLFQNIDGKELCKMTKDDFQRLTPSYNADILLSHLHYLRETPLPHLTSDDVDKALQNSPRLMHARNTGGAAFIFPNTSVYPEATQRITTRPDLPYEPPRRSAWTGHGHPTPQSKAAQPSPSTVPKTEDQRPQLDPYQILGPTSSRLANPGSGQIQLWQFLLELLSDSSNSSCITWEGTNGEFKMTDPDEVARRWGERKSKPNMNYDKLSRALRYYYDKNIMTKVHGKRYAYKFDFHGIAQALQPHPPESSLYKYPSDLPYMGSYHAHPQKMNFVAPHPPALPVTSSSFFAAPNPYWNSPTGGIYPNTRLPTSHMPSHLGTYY
Procedure, shortened: as §1

ELF1 = ELF1 (Homo sapiens, UniProt P32519 1-619); settings: protein: recombinant; tags: N-terminal GST; dsDNA, one strand shown
Chain of ELF1 (P32519 whole entry): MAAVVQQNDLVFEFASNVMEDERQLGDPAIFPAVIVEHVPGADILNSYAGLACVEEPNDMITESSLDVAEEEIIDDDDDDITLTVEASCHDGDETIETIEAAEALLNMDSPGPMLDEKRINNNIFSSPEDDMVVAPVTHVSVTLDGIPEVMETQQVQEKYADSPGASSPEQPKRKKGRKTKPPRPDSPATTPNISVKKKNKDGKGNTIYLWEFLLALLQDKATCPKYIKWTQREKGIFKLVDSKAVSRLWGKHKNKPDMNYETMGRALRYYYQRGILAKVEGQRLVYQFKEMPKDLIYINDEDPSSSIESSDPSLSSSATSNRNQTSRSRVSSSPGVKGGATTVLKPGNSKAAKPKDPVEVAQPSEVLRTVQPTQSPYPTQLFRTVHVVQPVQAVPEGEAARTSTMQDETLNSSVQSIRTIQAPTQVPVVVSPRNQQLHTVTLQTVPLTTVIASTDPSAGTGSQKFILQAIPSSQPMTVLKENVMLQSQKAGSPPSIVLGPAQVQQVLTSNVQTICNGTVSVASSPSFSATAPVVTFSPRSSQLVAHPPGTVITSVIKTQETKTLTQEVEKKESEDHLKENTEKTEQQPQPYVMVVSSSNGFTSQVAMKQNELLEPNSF
Procedure, shortened: as §1

EHF = target: T5, EHF (Homo sapiens, UniProt Q9NZC4 1-300); settings: protein: recombinant; tags: N-terminal GST; dsDNA, one strand shown
T5 sequence: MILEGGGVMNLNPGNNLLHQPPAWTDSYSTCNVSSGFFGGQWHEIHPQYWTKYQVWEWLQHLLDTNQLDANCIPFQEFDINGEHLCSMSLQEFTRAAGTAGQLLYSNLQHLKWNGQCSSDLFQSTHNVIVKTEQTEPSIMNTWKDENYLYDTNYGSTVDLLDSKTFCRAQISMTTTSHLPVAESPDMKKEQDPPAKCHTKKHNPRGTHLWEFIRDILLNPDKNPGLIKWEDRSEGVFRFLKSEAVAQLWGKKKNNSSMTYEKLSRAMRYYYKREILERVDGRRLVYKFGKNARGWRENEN
Procedure, shortened: as §1

SPI1 = SPI1 (Homo sapiens, UniProt P17947 1-270); settings: protein: recombinant; tags: N-terminal GST; dsDNA, one strand shown
Procedure, shortened: as §1

SPIB = SPIB (Homo sapiens, UniProt Q01892 1-262); settings: protein: recombinant; tags: N-terminal GST; dsDNA, one strand shown
Chain of SPIB (Q01892 whole entry): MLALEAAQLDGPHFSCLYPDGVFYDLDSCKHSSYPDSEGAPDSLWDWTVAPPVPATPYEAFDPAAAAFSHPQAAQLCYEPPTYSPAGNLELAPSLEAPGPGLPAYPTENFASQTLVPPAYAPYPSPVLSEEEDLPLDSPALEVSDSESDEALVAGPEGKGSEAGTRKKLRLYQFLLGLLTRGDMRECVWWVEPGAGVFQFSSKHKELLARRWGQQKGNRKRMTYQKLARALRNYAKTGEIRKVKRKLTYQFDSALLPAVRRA
Procedure, shortened: as §1

ELK3 = target: T6, ELK3 (Homo sapiens, UniProt P41970 1-407); settings: protein: recombinant; tags: N-terminal GST; dsDNA, one strand shown
T6 sequence: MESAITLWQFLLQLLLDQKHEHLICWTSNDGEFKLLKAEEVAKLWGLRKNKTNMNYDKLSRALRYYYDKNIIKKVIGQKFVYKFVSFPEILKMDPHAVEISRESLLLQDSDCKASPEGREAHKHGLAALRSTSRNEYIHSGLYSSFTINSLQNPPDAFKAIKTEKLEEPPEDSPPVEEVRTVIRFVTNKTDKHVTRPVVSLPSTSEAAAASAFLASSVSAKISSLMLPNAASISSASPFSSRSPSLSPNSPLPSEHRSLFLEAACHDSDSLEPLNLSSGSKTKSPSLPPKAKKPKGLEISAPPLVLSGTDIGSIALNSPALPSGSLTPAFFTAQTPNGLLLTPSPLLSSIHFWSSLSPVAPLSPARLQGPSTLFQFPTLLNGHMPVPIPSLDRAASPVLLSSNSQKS
Procedure, shortened: as §1

FEV = target: T7, FEV (Homo sapiens, UniProt Q99581 1-238); settings: protein: recombinant; tags: N-terminal GST; dsDNA, one strand shown
T7 sequence: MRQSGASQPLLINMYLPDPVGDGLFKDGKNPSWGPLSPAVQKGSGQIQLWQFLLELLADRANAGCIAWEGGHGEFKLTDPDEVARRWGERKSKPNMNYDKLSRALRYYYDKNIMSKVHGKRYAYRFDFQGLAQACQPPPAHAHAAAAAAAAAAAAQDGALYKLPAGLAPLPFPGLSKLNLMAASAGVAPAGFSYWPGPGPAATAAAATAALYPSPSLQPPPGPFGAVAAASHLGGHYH
Procedure, shortened: as §1

ETV5 = ETV5 (Homo sapiens, UniProt P41161 1-510); settings: protein: recombinant; tags: N-terminal GST; dsDNA, one strand shown
Chain of ETV5 (P41161 whole entry): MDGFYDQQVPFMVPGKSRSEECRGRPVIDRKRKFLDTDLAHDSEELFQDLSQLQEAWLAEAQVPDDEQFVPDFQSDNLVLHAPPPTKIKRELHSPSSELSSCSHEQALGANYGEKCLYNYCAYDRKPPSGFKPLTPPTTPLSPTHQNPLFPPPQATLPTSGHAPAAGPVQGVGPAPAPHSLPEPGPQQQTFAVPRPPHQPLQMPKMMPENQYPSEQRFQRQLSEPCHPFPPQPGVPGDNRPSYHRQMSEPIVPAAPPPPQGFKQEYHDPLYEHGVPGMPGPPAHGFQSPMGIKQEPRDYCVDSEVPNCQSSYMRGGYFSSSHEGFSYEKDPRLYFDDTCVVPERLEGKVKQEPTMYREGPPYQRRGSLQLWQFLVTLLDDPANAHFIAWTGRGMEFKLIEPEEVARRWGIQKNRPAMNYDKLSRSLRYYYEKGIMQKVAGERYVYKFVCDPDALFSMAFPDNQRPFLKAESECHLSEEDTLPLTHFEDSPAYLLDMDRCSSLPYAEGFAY
Procedure, shortened: as §1

HSF1 = HSF1 (Homo sapiens, UniProt Q00613 1-529); settings: protein: recombinant; tags: N-terminal GST; chain copies: 3; dsDNA, one strand shown
Chain of HSF1 (Q00613 whole entry): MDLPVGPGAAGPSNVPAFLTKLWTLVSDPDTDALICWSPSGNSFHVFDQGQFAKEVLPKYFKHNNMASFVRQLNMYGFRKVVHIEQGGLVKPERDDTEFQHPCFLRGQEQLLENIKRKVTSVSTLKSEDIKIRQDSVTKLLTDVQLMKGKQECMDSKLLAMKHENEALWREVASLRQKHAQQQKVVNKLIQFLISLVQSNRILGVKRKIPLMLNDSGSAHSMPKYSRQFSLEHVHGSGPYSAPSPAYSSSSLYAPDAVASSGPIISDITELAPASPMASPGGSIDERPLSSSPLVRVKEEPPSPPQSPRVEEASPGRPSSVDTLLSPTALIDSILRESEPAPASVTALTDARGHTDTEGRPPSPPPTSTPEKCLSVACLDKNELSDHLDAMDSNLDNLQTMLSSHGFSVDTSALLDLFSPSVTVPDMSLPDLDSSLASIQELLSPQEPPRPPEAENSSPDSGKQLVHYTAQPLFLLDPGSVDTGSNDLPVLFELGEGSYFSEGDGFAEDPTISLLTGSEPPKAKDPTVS
Procedure, shortened: as §1

SPIC = target: T8, SPIC (Homo sapiens, UniProt Q8N5J4 1-248); settings: protein: recombinant; tags: N-terminal GST; dsDNA, one strand shown
T8 sequence: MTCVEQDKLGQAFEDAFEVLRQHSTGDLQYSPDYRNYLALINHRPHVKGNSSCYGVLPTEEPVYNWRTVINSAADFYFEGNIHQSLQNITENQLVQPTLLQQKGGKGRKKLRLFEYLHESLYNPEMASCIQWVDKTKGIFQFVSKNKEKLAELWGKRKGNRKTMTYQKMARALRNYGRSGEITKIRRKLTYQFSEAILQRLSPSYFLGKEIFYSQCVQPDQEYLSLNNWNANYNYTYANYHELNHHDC
Procedure, shortened: as §1

ELF4 = ELF4 (Homo sapiens, UniProt Q99607 1-663); settings: protein: recombinant; tags: N-terminal GST; dsDNA, one strand shown
Chain of ELF4 (Q99607 whole entry): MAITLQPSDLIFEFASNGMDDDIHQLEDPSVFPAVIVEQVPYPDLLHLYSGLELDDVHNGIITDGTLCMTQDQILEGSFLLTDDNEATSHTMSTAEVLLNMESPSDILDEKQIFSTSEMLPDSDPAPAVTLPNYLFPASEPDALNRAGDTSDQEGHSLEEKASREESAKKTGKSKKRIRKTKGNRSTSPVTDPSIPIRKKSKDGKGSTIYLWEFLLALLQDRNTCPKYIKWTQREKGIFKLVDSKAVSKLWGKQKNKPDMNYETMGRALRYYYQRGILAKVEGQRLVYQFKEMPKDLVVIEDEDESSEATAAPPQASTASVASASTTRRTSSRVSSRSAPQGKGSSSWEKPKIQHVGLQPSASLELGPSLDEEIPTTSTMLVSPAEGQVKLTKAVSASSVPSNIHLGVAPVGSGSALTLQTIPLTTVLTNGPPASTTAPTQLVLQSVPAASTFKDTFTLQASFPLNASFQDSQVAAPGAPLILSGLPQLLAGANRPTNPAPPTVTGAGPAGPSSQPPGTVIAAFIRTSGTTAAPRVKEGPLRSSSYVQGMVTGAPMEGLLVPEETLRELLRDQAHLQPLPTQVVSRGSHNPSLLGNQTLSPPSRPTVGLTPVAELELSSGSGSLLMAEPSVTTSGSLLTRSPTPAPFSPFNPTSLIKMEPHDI
Procedure, shortened: as §1

ELK4 = target: T9, ELK4 (Homo sapiens, UniProt P28324-2 1-405); settings: protein: recombinant; tags: N-terminal GST; dsDNA, one strand shown
T9 sequence: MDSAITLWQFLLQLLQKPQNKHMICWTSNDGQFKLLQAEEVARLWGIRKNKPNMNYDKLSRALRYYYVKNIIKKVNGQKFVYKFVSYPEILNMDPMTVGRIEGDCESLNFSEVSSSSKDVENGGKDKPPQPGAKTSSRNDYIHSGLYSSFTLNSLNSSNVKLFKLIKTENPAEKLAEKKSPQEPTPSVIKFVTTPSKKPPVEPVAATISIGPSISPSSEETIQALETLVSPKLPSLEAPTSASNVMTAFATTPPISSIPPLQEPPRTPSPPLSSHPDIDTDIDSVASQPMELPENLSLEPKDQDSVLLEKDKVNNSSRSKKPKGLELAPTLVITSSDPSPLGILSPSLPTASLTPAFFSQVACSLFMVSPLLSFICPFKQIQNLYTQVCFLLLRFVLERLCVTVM
Procedure, shortened: as §1

ETV2 = target: T10, ETV2 (Homo sapiens, UniProt O00321 1-342); settings: protein: recombinant; tags: N-terminal GST; dsDNA, one strand shown
T10 sequence: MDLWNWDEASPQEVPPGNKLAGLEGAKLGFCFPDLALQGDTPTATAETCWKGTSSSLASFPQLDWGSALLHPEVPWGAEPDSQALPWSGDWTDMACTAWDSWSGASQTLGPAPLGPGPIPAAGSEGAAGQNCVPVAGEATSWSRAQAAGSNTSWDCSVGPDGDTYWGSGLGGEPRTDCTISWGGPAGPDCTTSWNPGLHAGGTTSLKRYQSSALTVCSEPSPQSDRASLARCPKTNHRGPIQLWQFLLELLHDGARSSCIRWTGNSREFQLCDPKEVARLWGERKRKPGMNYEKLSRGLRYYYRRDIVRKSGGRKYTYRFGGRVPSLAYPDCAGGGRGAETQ
Procedure, shortened: as §1

ELF3 = target: T11, ELF3 (Homo sapiens, UniProt P78545 1-371); settings: protein: recombinant; tags: N-terminal GST; dsDNA, one strand shown
T11 sequence: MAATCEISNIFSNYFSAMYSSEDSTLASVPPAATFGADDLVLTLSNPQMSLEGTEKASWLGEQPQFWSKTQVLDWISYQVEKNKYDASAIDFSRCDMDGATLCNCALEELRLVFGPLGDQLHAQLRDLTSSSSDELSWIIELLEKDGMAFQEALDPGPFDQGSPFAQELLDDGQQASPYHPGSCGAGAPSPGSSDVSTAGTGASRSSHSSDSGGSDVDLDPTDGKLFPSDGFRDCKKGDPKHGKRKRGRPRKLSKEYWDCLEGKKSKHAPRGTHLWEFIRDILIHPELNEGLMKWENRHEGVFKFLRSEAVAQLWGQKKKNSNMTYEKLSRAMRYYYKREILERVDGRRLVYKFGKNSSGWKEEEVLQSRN
Procedure, shortened: as §1

CRX = CRX (Homo sapiens, UniProt O43186 1-299); settings: protein: recombinant; tags: N-terminal GST; dsDNA, one strand shown
Chain of CRX (O43186 whole entry): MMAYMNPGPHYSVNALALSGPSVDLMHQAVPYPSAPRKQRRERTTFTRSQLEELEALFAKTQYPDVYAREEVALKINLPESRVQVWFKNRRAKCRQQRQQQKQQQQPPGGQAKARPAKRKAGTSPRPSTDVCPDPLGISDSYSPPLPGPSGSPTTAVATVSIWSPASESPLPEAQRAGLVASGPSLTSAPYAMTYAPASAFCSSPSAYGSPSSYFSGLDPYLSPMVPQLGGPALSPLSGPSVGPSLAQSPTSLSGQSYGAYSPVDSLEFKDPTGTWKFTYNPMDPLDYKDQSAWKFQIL
Procedure, shortened: as §1

ETV1 = ETV1 (Homo sapiens, UniProt P50549 1-477); settings: protein: recombinant; tags: N-terminal GST; dsDNA, one strand shown
Chain of ETV1 (P50549 whole entry): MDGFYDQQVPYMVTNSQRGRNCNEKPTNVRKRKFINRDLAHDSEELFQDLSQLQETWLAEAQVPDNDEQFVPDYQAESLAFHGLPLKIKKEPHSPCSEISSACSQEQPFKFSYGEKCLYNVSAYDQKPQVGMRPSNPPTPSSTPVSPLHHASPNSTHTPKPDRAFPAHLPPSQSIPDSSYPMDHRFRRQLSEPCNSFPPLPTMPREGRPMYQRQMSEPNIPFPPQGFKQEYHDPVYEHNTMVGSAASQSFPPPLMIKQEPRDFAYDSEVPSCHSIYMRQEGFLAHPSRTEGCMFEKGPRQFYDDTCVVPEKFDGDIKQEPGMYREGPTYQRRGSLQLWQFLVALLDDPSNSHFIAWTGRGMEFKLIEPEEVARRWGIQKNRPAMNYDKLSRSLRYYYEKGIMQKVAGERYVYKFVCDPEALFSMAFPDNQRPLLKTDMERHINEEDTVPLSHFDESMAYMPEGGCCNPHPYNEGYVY
Procedure, shortened: as §1

TTCATG
binding signal (FLI1): 1.35 fold enrichment (6-mer frequency, TF over GST control) | binding signal (ELK1): 1.26 fold enrichment (6-mer frequency, TF over GST control) | binding signal (GABPA): 1.35 fold enrichment (6-mer frequency, TF over GST control) | binding signal (ERG): 1.28 fold enrichment (6-mer frequency, TF over GST control) | binding signal (ELF1): 1.33 fold enrichment (6-mer frequency, TF over GST control) | binding signal (EHF): 1.29 fold enrichment (6-mer frequency, TF over GST control) | binding signal (SPI1): 1.32 fold enrichment (6-mer frequency, TF over GST control) | binding signal (SPIB): 1.34 fold enrichment (6-mer frequency, TF over GST control) | binding signal (ELK3): 1.22 fold enrichment (6-mer frequency, TF over GST control) | binding signal (FEV): 1.23 fold enrichment (6-mer frequency, TF over GST control) | binding signal (ETV5): 1.27 fold enrichment (6-mer frequency, TF over GST control) | binding signal (HSF1): 1.23 fold enrichment (6-mer frequency, TF over GST control) | binding signal (SPIC): 1.35 fold enrichment (6-mer frequency, TF over GST control) | binding signal (ELF4): 1.33 fold enrichment (6-mer frequency, TF over GST control) | binding signal (ELK4): 1.32 fold enrichment (6-mer frequency, TF over GST control) | binding signal (ETV2): 1.26 fold enrichment (6-mer frequency, TF over GST control) | binding signal (ELF3): 1.27 fold enrichment (6-mer frequency, TF over GST control) | binding signal (CRX): 1.16 fold enrichment (6-mer frequency, TF over GST control) | binding signal (ETV1): 1.29 fold enrichment (6-mer frequency, TF over GST control)
